{
  "source": "PubChem BioAssay AID2650",
  "about": "(Broad Institute, 2010)",
  "note": "The whole screen tested about 320,000 compounds, of which about 320 (0.1%) were called active. This is one part of a sample in which actives are shown more often than they occur. Values without a mark were called inactive.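 Rule for the calls: active = more than half of replicates show inhibition above 20%; inconclusive = some but at most half of replicates above 20% inhibition; inactive = no replicate shows inhibition above 20%.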 Non-standard residues stand in square brackets, D forms with d. Residues, ends and D or L forms follow the SMILES beside them. ξ: configuration not given here. ξM = CSCCC(N)C(=O)O",
  "data": [
    {"target": "Glycogen synthase kinase-3 alpha (Homo sapiens) (UniProt P49840)", "sequence (P49840 whole entry, looked up)": "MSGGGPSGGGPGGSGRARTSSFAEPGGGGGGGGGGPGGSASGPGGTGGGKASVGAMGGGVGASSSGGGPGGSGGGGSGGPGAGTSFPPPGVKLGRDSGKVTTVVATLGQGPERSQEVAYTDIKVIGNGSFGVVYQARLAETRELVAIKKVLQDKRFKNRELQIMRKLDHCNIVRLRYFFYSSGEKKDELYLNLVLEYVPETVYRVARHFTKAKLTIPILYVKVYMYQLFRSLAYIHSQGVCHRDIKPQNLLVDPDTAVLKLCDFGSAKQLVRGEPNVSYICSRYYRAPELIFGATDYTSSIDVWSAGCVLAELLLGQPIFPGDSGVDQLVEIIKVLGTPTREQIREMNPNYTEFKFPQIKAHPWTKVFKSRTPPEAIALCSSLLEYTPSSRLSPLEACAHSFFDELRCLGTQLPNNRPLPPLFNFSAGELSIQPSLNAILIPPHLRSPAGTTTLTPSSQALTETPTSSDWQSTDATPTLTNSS", "assay": "blockers of GSK3A enzyme activity – biochemical, luminescence, cell-free homogeneous, HTS, primary screen (AID 2650);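 note: GST-tagged GSK-3 alpha with peptide substrate and 25 µM ATP; 0% = DMSO neutral wells and 100% = GW8510 positive control wells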", "details": "GSK-3 alpha kinase, ADP-Glo luminescence, 60 min; at 10 µM; stronger effect = higher value", "values": [
      {"smiles": "Nc1nc(SCC(=O)Nc2cc(C(F)(F)F)ccc2Cl)[nH]c(=O)c1NC(=O)c1ccco1", "inhibition": "0.858%"},
      {"smiles": "CC(=O)Nc1ccc(NC(=O)CC2CCCC2)cc1", "inhibition": "0.623%"},
      {"smiles": "CCOc1ccc(CCNC(=O)C(CC)n2nc(C)n3c(cc4sccc43)c2=O)cc1OCC", "note": "(stereo not drawn)", "inhibition": "8.43%"},
      {"smiles": "CC(C)(C)c1cc(CN2CCN(CCC#N)CC2)cc(C(C)(C)C)c1O", "inhibition": "-0.131%"},
      {"smiles": "C=C(C)CNC(=S)Nc1ccc(S(=O)(=O)Nc2cnc3ccccc3n2)cc1", "inhibition": "-0.344%"},
      {"smiles": "O=[N+]([O-])c1ccc(NCCCN2CCOCC2)c(Cl)c1", "inhibition": "-0.912%"},
      {"smiles": "Cc1ccc2c(c1)N(CC(=O)NCCc1ccc(Cl)cc1)C(=O)c1cccnc1O2", "inhibition": "-2.75%"},
      {"smiles": "COc1ccc(/C=C/C(=O)OCC(=O)NC2CCCCCC2)cc1OC", "inhibition": "-0.779%"},
      {"smiles": "Cc1ccc(NC(=O)C2CCC(C(C)(C)C)CC2)cc1S(=O)(=O)N1CCOCC1", "note": "(stereo not drawn)", "inhibition": "-0.864%"},
      {"smiles": "O=C(c1ccc(N2CCOCC2)c([N+](=O)[O-])c1)N1CCN(c2ccccc2F)CC1", "inhibition": "-2.69%"},
      {"smiles": "CCCCN(CC)CCNC(=O)c1[nH]c(C)c(C(C)=O)c1C", "inhibition": "1.47%"},
      {"smiles": "Cc1ccc(N(Cc2ccccc2O)C(=O)c2ccccc2F)cc1", "inhibition": "0.374%"},
      {"smiles": "COc1ccccc1-c1nnc2n1N=C(c1ccc(OC(F)F)c(OCC3CC3)c1)CS2", "inhibition": "-2.55%"},
      {"smiles": "CC1CN(c2nc(Nc3ccccc3)nc(N)c2[N+](=O)[O-])CC(C)O1", "note": "(stereo not drawn)", "inhibition": "38.9%"},
      {"smiles": "CCOC(=O)c1ccccc1NC(=O)COC(=O)CCC(=O)N1CCOCC1", "inhibition": "8.47%"},
      {"smiles": "CCCC1NC(=S)NC(C)=C1C(C)=O", "note": "(stereo not drawn)", "inhibition": "-1.05%"},
      {"smiles": "O=C(CN1C(=O)NC2(CCCCCC2)C1=O)NCc1ccc(F)cc1", "inhibition": "-1.44%"},
      {"smiles": "Nc1nonc1-n1nnc(C(=O)N/N=C\\c2ccncc2)c1CN1CCCCC1", "inhibition": "107% (active)"},
      {"smiles": "COC(=O)C(C)Oc1ccc2c(c1)O/C(=C\\c1cccc(Br)c1)C2=O", "note": "(stereo not drawn)", "inhibition": "-0.218%"},
      {"smiles": "CCC(C)NCCOCCOc1ccc(Br)cc1C", "note": "(stereo not drawn)", "inhibition": "-0.652%"},
      {"smiles": "O=S(=O)(NC1CC2CCC1C2)c1ccc(Cl)cc1", "note": "(stereo not drawn)", "inhibition": "-0.939%"},
      {"smiles": "COc1ccc(S(=O)(=O)N(C)C[C@H]2Oc3c(NC(=O)Nc4ccc5c(c4)OCO5)cccc3C(=O)N([C@H](C)CO)C[C@@H]2C)cc1", "inhibition": "-2.73%"},
      {"smiles": "CC(C)n1cnc2c(Nc3cccc(Cl)c3)nc(N(CCO)CCCO)nc21", "inhibition": "9.71%"},
      {"smiles": "O=C(O)C1=CCCN(CCON=C(c2ccccc2)c2ccccc2)C1", "inhibition": "-1.9%"},
      {"smiles": "OCCCNc1nccc(-c2cc(Nc3cccc(Cl)c3)ncn2)n1", "inhibition": "89.3% (active)"},
      {"smiles": "NC1=NC[C@@H](Cc2ccc(O)cc2)N1CC1CCCCC1", "inhibition": "1.17%"},
      {"smiles": "COc1ccc(C(=O)NCc2ccccc2C)cc1S(=O)(=O)NC1CCCC1", "inhibition": "-2.96%"},
      {"smiles": "CC(Sc1nc2cc(Cl)ccc2s1)C(=O)Nc1ccc2c(c1)OCO2", "note": "(stereo not drawn)", "inhibition": "-2.34%"},
      {"smiles": "COCCNC(=S)N(CCc1c(C)[nH]c2ccc(C)cc12)Cc1cccnc1", "inhibition": "-0.86%"},
      {"smiles": "CC1CCc2c(nc3ncnn3c2Nc2ccc(OC(F)(F)F)cc2)C1", "note": "(stereo not drawn)", "inhibition": "3.32%"},
      {"smiles": "Cc1cc(/C=N/Nc2ccc([N+](=O)[O-])cn2)c(C)n1-c1cccc(C(=O)O)c1", "inhibition": "26.6%"},
      {"smiles": "CCN(CC)CCCNC(=O)CCn1nc(-c2ccc(Cl)cc2)ccc1=O", "inhibition": "-1.8%"},
      {"smiles": "CCCCN(CCCC)CCC(O)c1cc2c(Cl)cc(Cl)cc2c2cc(C(F)(F)F)ccc12", "note": "(stereo not drawn)", "inhibition": "-3.02%"},
      {"smiles": "Cc1ccc(C)c(CN2CCC(CNC(=O)Nc3ccc(C)c(F)c3)CC2)c1", "inhibition": "-0.807%"},
      {"smiles": "COC(=O)c1cc(CNC(=O)CC(C)c2ccccc2)ccc1OC", "note": "(stereo not drawn)", "inhibition": "-0.449%"},
      {"smiles": "COc1ccc(CCNS(=O)(=O)c2cn(C)nc2C)cc1", "inhibition": "2.55%"},
      {"smiles": "N#Cc1c(N2CCCCC2)nc(N)c2c(N)nc(SCC(=O)O)cc12", "inhibition": "71.9% (active)"},
      {"smiles": "CCOC(=O)CCCCCC(=O)Nc1ccc2c(c1)CC(=O)N([C@@H](C)CO)C[C@H](C)[C@@H](CN(C)Cc1ccccc1)O2", "inhibition": "-2.38%"},
      {"smiles": "N#Cc1c(-c2ccccc2)cc(-c2ccccc2)nc1SCC(=O)O", "inhibition": "-8.49%"},
      {"smiles": "O=C(Nc1ccc(Cl)c(Cl)c1)N1CC=C(c2ccccc2)CC1", "inhibition": "-0.494%"},
      {"smiles": "CC(=NNC(=O)c1ccc2nc[nH]c2c1)c1ccc(Br)cc1", "inhibition": "0.652%"},
      {"smiles": "Cn1c(=O)c2[nH]c(NCC3CCCO3)nc2n(-c2ccccc2)c1=O", "note": "(stereo not drawn)", "inhibition": "53.4% (active)"},
      {"smiles": "COc1ccc(N(C)C(=O)CCS(=O)(=O)c2cccc3nsnc23)cc1", "inhibition": "-0.848%"},
      {"smiles": "COC(=O)CNC(=O)C(CCSC)NC(C)=O", "note": "(stereo not drawn) (Ac-[ξM]-Gly-OMe)", "inhibition": "-4.49%"},
      {"smiles": "Cc1ccc(NS(=O)(=O)c2cn(C)c(=O)n(C)c2=O)c(C)c1", "inhibition": "-0.792%"},
      {"smiles": "COc1ccccc1CNC(=O)Cn1c(=O)oc2cc(Cl)ccc21", "inhibition": "-2.27%"},
      {"smiles": "CCn1c(SC(C)C(=O)Nc2ccc(N3CCOCC3)cc2)nnc1-c1ccco1", "note": "(stereo not drawn)", "inhibition": "-7.92%"},
      {"smiles": "Cn1c(SCC(=O)Nc2nccs2)nnc1-c1cccnc1", "inhibition": "2.04%"},
      {"smiles": "O=C(NCCCN1CCCC1=O)C(=O)NCC1OCCN1S(=O)(=O)c1ccc(Br)cc1", "note": "(stereo not drawn)", "inhibition": "-1.8%"},
      {"smiles": "Nn1c(SCC(=O)Nc2ccc3c(c2)CCC3)nnc1C1CC1", "inhibition": "-1.28%"},
      {"smiles": "CC1=C(C(=O)NC2CC(C)(C)Cc3c2cnn3-c2ccc(C)cc2)OCCO1", "note": "(stereo not drawn)", "inhibition": "-2.77%"},
      {"smiles": "COc1cc(OC)cc(-c2cc3ccc(F)cc3cn2)c1", "inhibition": "-0.558%"},
      {"smiles": "O=C(Nc1cccc(Cl)c1N1CCOCC1)c1cccnc1", "inhibition": "1.42%"},
      {"smiles": "O=C(CSc1nc2ccccc2c(=O)n1Cc1ccc(F)cc1)NCC1CCCO1", "note": "(stereo not drawn)", "inhibition": "-2.48%"},
      {"smiles": "CCCc1cc(=O)[nH]c(SCC(=O)Nc2ccc(S(=O)(=O)N3CCCC3)cc2)n1", "inhibition": "-3.71%"},
      {"smiles": "CCN1CCN(c2c(Cl)cccc2NC(=O)c2ccc(Br)o2)CC1", "inhibition": "84.2% (active)"},
      {"smiles": "CCOc1ccc(CN2CCN(Cc3ccc(C)o3)CC2CCO)cc1", "note": "(stereo not drawn)", "inhibition": "-3.68%"},
      {"smiles": "COc1ccc(Cn2c(C)c(C)c(C#N)c2NC(=O)Nc2ccc(F)cc2)cc1", "inhibition": "-1.46%"},
      {"smiles": "CN(C)C(=O)CCC(=O)N1CCCCC1C(=O)Nc1ccc(Oc2ccccc2F)cc1", "note": "(stereo not drawn)", "inhibition": "-0.0266%"},
      {"smiles": "COc1ccc2c(c1)O/C(=C\\c1ccccc1O)C2=O", "inhibition": "-3.6%"},
      {"smiles": "CCc1nc(SCC(=O)Nc2ccccc2OC)n[nH]1", "inhibition": "0.384%"},
      {"smiles": "Cc1c(OC(C)C(=O)NCC2CCC(C(=O)O)CC2)ccc2c1oc(=O)c1ccccc12", "note": "(stereo not drawn)", "inhibition": "2.24%"},
      {"smiles": "CCNc1nc(N)nc(Oc2ccc(OCC)nn2)n1", "inhibition": "3.16%"},
      {"smiles": "Cc1ccc(S(=O)(=O)NCC2CCC(C(=O)N3CCOCC3)CC2)cc1", "note": "(stereo not drawn)", "inhibition": "-1.46%"},
      {"smiles": "CC1CC(=NNC(=O)C2COc3ccccc3O2)CC(C)(C)C1", "note": "(stereo not drawn)", "inhibition": "0.373%"},
      {"smiles": "CCCNC(=S)N1CCC(NC(=O)C23CC4CC(CC(C4)C2)C3)CC1", "inhibition": "-1.14%"},
      {"smiles": "CCc1ccc(C(=O)COC(=O)c2ccco2)cc1", "inhibition": "-0.284%"},
      {"smiles": "COCCNc1nc(N)c([N+](=O)[O-])c(N2CCCCCC2)n1", "inhibition": "1.39%"}
    ]}
  ]
}
